In PubChem BioAssay AID488975 (Johns Hopkins Ion Channel Center, 2010):
In all, about 310,000 compounds went through this assay and about 2,600 (0.84%) were called active.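 How the source made its calls: active means B-score over 3 SD under the library average, and starting fluorescence ratio not unusually high; inactive means the rest.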 The full list was thinned out, with actives kept by preference.

target: High affinity choline transporter 1 (Homo sapiens) (UniProt Q9GZV3); experiment: inhibits the human high affinity choline transporter (AID 488975); details: CHT-expressing cells, membrane potential dye, choline response, at 10 µM; hits give low values;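 on B-score: choline stimulus applied at its EC90 after an EC20 pre-addition; B-score computed on integrated fluorescence ratio after choline addition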
Sequence (Q9GZV3 whole entry, looked up): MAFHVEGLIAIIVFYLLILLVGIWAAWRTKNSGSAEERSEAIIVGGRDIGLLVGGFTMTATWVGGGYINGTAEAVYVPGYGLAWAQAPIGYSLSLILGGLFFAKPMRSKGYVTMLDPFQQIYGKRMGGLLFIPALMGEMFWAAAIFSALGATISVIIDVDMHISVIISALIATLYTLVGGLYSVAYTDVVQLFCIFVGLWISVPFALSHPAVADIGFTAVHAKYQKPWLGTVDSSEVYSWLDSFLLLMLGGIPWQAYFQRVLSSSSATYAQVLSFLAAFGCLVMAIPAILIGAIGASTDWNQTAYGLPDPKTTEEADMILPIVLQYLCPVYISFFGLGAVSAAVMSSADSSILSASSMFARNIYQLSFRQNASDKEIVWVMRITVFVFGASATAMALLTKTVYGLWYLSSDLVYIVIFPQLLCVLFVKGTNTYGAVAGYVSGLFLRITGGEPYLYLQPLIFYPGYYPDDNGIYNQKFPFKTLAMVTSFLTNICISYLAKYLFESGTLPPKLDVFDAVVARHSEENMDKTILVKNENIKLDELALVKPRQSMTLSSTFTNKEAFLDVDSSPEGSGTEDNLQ

Row | Compound | B-score
1 | O=C(c1ccc(F)cc1)N1CCC(C(=O)N2CCN(S(=O)(=O)c3ccccc3Br)CC2)CC1 | inactive
2 | Cc1ccc(NNC(=O)c2cccs2)cc1Cl | -4.98 (active)
3 | CCCc1cc(=O)[nH]c(SCC(=O)c2c(N)n(CC(C)C)c(=O)n(C)c2=O)n1 | inactive
4 | Cc1ccccc1-n1nnc2c(=O)oc3ccccc3c21 | -6.25 (active)
5 | CC(OC(=O)CCCOc1ccccc1)C(=O)Nc1ccc(Cl)cn1 (stereo not given) | inactive
6 | CCn1c(SCC(=O)Nc2ccc(OC)c(OC)c2)nnc1-c1c[nH]c2ccccc12 | inactive
7 | COc1ccc(NC(=O)CN(C)C(=O)c2cc(-c3ccc(C)o3)nc3ccccc23)cc1 | inactive
8 | O=C(NCC1(N2CCCCC2)CCCCC1)c1ccc(NS(=O)(=O)c2ccc(F)cc2)cc1 | inactive
9 | O=C(CCCn1c(SCC(=O)c2ccccc2)nc2ccccc2c1=O)NCC1CCCO1 (stereo not given) | inactive
10 | CCOC(=O)C1CCN(C(=O)COC(=O)C2CCN(S(=O)(=O)c3ccc4c(c3)OCCO4)CC2)CC1 | inactive
11 | Cc1ccc(Cl)c(OCC(=O)N(C)CC(=O)Nc2ccc(N3CCOCC3)cc2)c1 | inactive
12 | O=C(Cc1ccc(S(=O)(=O)N2CCOCC2)s1)N1CCN(c2ccc(C(F)(F)F)cc2[N+](=O)[O-])CC1 | inactive
13 | COc1ccc(N2C(=O)C(CC(=O)Nc3ccc(F)cc3)N(CCc3cccs3)C2=O)cc1 (stereo not given) | inactive
14 | COc1ccc(C(=O)Nc2ccc(S(=O)(=O)Nc3onc(C)c3C)cc2)cc1OC | inactive
15 | C/C(=N\NC(=S)NCc1ccccc1)c1ccc(Cl)cc1 | inactive
16 | CCOC(=O)c1cc(NC(=O)c2cccnc2)ccn1 | inactive
17 | Cc1cc(Nc2ccc(Br)cc2)nc2ccccc12 | inactive
18 | COc1cc(N)c(Cl)cc1C(=O)OCC(=O)c1ccc2c(c1)NC(=O)CO2 | inactive
19 | O=C(Nc1ccccc1N1CCCC1)c1ccc(F)c(S(=O)(=O)N2CCOCC2)c1 | inactive
20 | O=C(NCCN1CCOCC1)c1ccc(/C=C2\Sc3ccccc3N(Cc3ccc(F)cc3)C2=O)cc1 | inactive
21 | Cc1ccccc1OCC(=O)NNC(=O)c1ccc(-n2cncn2)c([N+](=O)[O-])c1 | inactive
22 | CCc1nc(C)cn1S(=O)(=O)c1cc([N+](=O)[O-])ccc1Cl | -5.38 (active)
23 | COc1cc(C(=O)N2CCN(C/C=C/c3ccccc3)CC2)cc(OC)c1C | inactive
24 | CC1CCN(c2ccc(-c3ccc(NC(=O)c4ccco4)cc3)nn2)CC1 | inactive
25 | Cc1ccccc1NC(=O)COc1cccc2c1CCNC2=O | inactive

Row | Compound | B-score
26 | CCN(CC(=O)Nc1c(F)cccc1F)C(=O)C1CCC1 | inactive
27 | CCN(CC(=O)Nc1cccc(S(=O)(=O)N2CCCCC2)c1)Cc1ccccc1 | inactive
28 | O=C1/C(=C/c2ccc(F)cc2)SC(=S)N1NS(=O)(=O)c1ccccc1 | -6.62 (active)
29 | Oc1ccccc1N1CCN(c2ncnc3sc(-c4ccccc4)cc23)CC1 | inactive
30 | CN(CCC#N)c1ncnc2scc(-c3ccccc3)c12 | -6.05 (active)
31 | COc1cc(C(=O)NCC(=O)N2CC=C(c3ccccc3)CC2)cc(OC)c1OC | inactive
32 | O=C(O)C1C2C=CC(C2)C1C(=O)NCc1ccccc1 (stereo not given) | inactive
33 | Cc1[nH]c2ccccc2c1C(=O)CN1CCCC(C)C1 (stereo not given) | -6.04 (active)
34 | CC(OC(=O)c1ccc(S(=O)(=O)N2CCOCC2)cc1)c1ccccc1 (stereo not given) | inactive
35 | O=C(NCc1ccco1)C(=O)c1cn(CC(=O)N2CCCCCC2)c2ccccc12 | inactive
36 | COc1ccccc1CNC(=O)CCn1c(=O)sc2ccccc21 | inactive
37 | CCOC(=O)c1c(C)nc2c(c1C)c(=O)oc1ccccc12 | inactive
38 | CN(C)Cc1c(C(=O)N/N=C/c2ccccc2OCc2ccc(F)cc2)nnn1-c1nonc1N | inactive
39 | Cc1ccc([N+](=O)[O-])cc1S(=O)(=O)N1CCCN(C)CC1 | inactive
40 | CCOc1ccc(CCNC(=O)COC(=O)C2CCN(c3ccc(C(F)(F)F)cn3)CC2)cc1OCC | inactive
41 | CC(=O)CC(CC(=O)NC1CCCCC1)c1ccccc1 (stereo not given) | inactive
42 | O=C(COc1ccccc1Cl)Nc1ccccc1C(=O)NC1CC1 | inactive
43 | O=C(c1c(F)cccc1Cl)N1CCN(S(=O)(=O)c2ccc3c(c2)OCCCO3)CC1 | -5.01 (active)
44 | CCN1CN(Cc2ccccc2)CNC1=S | inactive
45 | CCN(C(=O)CSc1ncnc2c1cnn2-c1ccccc1)C1CCS(=O)(=O)C1 (stereo not given) | inactive
46 | COc1ccc(NC(=O)CN2C(=O)CSc3ccc(S(=O)(=O)N4CCC(C)CC4)cc32)cc1 | inactive
47 | COc1ccc(S(=O)(=O)N2CCN(C(=O)NC3CCCCC3)CC2)cc1 | -6.98 (active)
48 | Cc1cc(NC(=O)C(C)SCC(=O)Nc2ccccc2N2CCCCC2)no1 (stereo not given) | inactive
49 | O=C(NCc1ccccn1)Nc1ccc(F)cc1 | inactive
50 | C/C(=N\NC(N)=S)c1cccnc1 | -9.98 (active)
